Values joined by “and” are separate entries in the source; they are usually repeats but may differ in a detail not shown here. Identical values can stand only once. Results filed as inconclusive are left out. Unmarked numbers belong to inactive results. Active and inactive are the calls of the source. Calls follow the shape of the dose curve; as a rule, active = well fitted cell-killing curve with a large enough effect; inconclusive = small, poorly fitted or top-dose-only effect, or effect the other way; inactive = no such curve, though single readings can be large or run the other way.
assay: Viability qHTS for spleen associated tyrosine kinase inhibitor (SYKi) naive MV4-11 cells (AID 1963823); details: MV4-11 AML viability, CellTiter-Glo luminescence, 72 h; series mostly up to 45 µM; viability (% of control): at the top concentration; also: nearly all actives have a fitted effect of over 40% in size
Summary of the method: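 CellTiter-Glo luminescence, 10 min room-temperature incubation, gave viability. Cells: naive MV4-11 (500/well), treated 72 hr at 37 C, 5% CO2.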
Potency is read from the fitted curve at half-maximal effect.

With `CN1CCN(c2ccc3nc(-c4c(N)c5c(F)cccc5[nH]c4=O)[nH]c3c2)CC1` as the compound, how does the Potency read?
The Potency was 0.0116 µM (active).

Which Potency does the source give for `C[C@H]1[C@H](C)CC[C@]2(C(=O)O)CC[C@]3(C)C(=CC[C@@H]4[C@@]5(C)CC[C@H](O)C(C)(C)[C@@H]5CC[C@]43C)[C@H]12` here?
The Potency was 23.5 µM (active).

With `CN1CCCN(C(=O)c2cccc(-c3ccc(/C=C4/C(=O)Nc5ccc(Cl)cc54)o3)c2)CC1` as the compound, how does the Potency read?
The Potency was 0.417 µM (active).

Which Potency does the source give for `C[C@]12CCC3[C@@H](CC[C@H]4NC(=O)C=C[C@]34C)[C@@H]1CC[C@@H]2C(=O)Nc1cc(C(F)(F)F)ccc1C(F)(F)F` (some centres not stated) here?
The Potency was 10.5 µM (active).

With `O=C(c1ccc(F)c(F)c1Nc1ccc(I)cc1F)N1CC(O)([C@@H]2CCCCN2)C1` as the compound, how does the Potency read?
The Potency was 326 nM (active) and 235 nM (active).

Which “viability (% of control)” value does the source give for `CCS(=O)(=O)N1CCC([C@@H](C)n2c(C)c(C(=O)NCc3c(OC)cc(C)[nH]c3=O)c3ccccc32)CC1` here?
Its value is 83.3%.

With `CCC[C@H](N[C@H]1CCc2cc(F)cc(F)c2C1)C(=O)Nc1cn(C(C)(C)CNCC(C)(C)C)cn1` as the compound, how does the Potency read?
Its Potency is 8.33 µM (active).

For `CC(C)NC[C@@H](O)COc1ccc(CC(N)=O)cc1`, which “viability (% of control)” value is on record?
The value was 105%.

For `CCC(CC)CC1(C(=O)Nc2ccccc2SC(=O)C(C)C)CCCCC1`, which Potency is on record?
Its Potency is “inactive”.

Which Potency does the source give for `CC(=O)c1ccc2c(c1)c1cc(C(C)=O)ccc1n2CCNC(C)C` here?
Its Potency is 0.372 µM (active).

With `OC[C@@H](O)[C@@H](O)[C@H](O)[C@H](O)CO` as the compound, how does the “viability (% of control)” value read?
The value was 82.5%.

For `CCNCCc1ccc(CN(CC)c2cc(OC)ccc2[C@@H]2CCc3cc(O)ccc3C2)cc1`, which Potency is on record?
Its Potency is 2.35 µM (active).

Reference: PubChem BioAssay (NCATS)
